Compound activity from PubChem BioAssay.
This is a sample that favours compounds with a hit; in the whole collection about 4.9% have one here.
HSF1 inh: HSF1 inhibitors in luciferase reporter cells, primary screen, cell-based, NIH3T3, luminescence. NIH3T3-HGL HSE-luciferase, MG132-induced, luminescence 8 h; hits give low values. activity change, negative = inhibition, % at 7.5 µM (by protocol). 0.77% of 300,000 active;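 active = more than half of replicate wells show activity change below -50%, luminescence cut by over half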;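 note: luciferase reports HSF-1 transcriptional activity via heat shock element; 0% = median of DMSO wells and -100% = zero luminescence signal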
MPTP block: mitochondrial permeability transition pore inhibitors, primary screen, biochemical, isolated mouse mitochondria, absorbance. inhibition, % at 10 µM. 1.4% of 360,000 active. Ca2+ swelling absorbance, 30 min;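 active = inhibition of 50% or more, scaled per plate between neutral and stimulator controls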;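 note: 0% = DMSO wells given calcium and 100% = 1 mM EGTA wells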
HSP90 refold inh: HSP90 inhibitors, primary screen, cell lysate, luminescence; Heat shock protein HSP 90 (rabbit reticulocyte lysate; luciferase refolding); inhibition, % at 5.6 µM; 0.91% of 290,000 active; Rabbit reticulocyte lysate, luciferase refolding luminescence, 3 h;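 active = inhibition above the screen-wide mean plus 3 SD, computed separately per campaign, cut at about 16% in these data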;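 note: 0% = DMSO wells and 100% = 60 µM geldanamycin wells; inhibitors lower the luminescence because luciferase stays unfolded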
Platelet DG rel: inhibitors of platelet dense granule secretion, primary screen, cell-based, MLPCN, human platelets; human platelet-rich plasma, SFLLRN dense granule ATP release, luminescence; inhibition, %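 (compounds screened at 7.5 µM in platelet-rich plasma)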; 0.22% of 300,000 active;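 active = mean replicate score, as percent of positive control, at or above 50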
HSF-1 act: HSF-1 activators, primary screen, NIH3T3-HGL cells, MG132 stress, luminescence, single point. NIH3T3-HGL HSF-1 luciferase reporter, 8 h; 100% = twice DMSO control signal. AID 504408, 2011. activation, % at 9 µM. 1.7% of 300,000 active;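 active = mean replicate activation of at least 50% with a set share of replicates each reaching 50%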;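 note: 0% = median of the neutral control wells and 100% = twice that signal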
dFosB act: activators of delta FosB homodimer, primary screen, biochemical, fluorescence polarization, TAMRA-CDK5 oligo, single point; Protein FosB (Mus musculus), P13346; purified delta FosB; percent of positive-control signal above neutral wells; activation, % at 25 µM; 0.99% of 340,000 active; AID 493131, 2011;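 active = mean activation above about 17%, with every replicate also reaching it, limit read from the data, passing the limit was not always enough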
Target sequence (P13346 whole entry, looked up): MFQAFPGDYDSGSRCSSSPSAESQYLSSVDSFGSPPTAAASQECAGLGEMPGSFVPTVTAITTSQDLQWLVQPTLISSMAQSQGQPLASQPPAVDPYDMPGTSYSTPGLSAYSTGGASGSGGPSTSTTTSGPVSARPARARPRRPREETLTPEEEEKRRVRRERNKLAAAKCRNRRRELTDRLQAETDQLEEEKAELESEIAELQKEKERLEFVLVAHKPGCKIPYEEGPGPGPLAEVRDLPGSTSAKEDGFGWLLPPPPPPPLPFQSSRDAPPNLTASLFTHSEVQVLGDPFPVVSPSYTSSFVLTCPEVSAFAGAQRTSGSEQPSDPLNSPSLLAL
An asterisk follows results filed as active; u = inconclusive; x = not tested or not shown.

SMILES | HSF1 inh | MPTP block | HSP90 refold inh | Platelet DG rel | HSF-1 act | dFosB act
CCOC(=O)N1CCC(NC(=O)CS(=O)(=O)Cc2nc(-c3cccc(Cl)c3)oc2C)CC1 | 9 | -1 | -5 | 9 | 17 | -4
CCCN1CCN(S(=O)(=O)c2c(C)[nH]c(C)c2C(=O)N2CCCCC2)CC1 | -3 | 0 | -4 | 7 | -1 | -3
CCOC(=O)c1cnc2c(-c3ccccc3)c(C)nn2c1N | -1 | 1 | 3 | -5 | 12 | -3
CN(C)CCCN1C(=O)c2cccc3c([N+](=O)[O-])ccc(c23)C1=O | x | 0 | 0 | x | x | 19*
COC(=O)C(Cc1cccc(C)n1)(c1ccccc1)c1ccccc1 | 0 | 0 | 3 | -6 | 15 | 2
CCN(CCn1cccn1)C(=O)c1cc(COc2ccccc2SC)on1 | 24 | 2 | -8 | -2 | 45 | -3
CC(=O)c1cccc(NC(=O)C2CC(=O)N(CCc3ccccc3)C2)c1 (stereo not given) | -59* | 1 | -6 | 0 | -68 | -5
CCOC(=O)CC(=O)CSc1nc2c(cc1C#N)CCC2 | -6 | -2 | 3 | -1 | -12 | -4
O=C(c1ccc(F)cc1)N1CCCC(N2CCN(Cc3ccc4c(c3)OCO4)CC2)C1 (stereo not given) | -54* | 0 | -1 | 8 | -63 | -6
CCn1c(C)c(C2=CCN(S(=O)(=O)c3ccc(C)cc3)CC2)c2ccccc21 | 13 | 2 | -1 | 5 | 30 | 14
CCOc1cc(/C=C2\C(=O)N(Cc3ccc(C)cc3)C(C)=C2C(=O)OC)ccc1O | 53 | 4 | 3 | 8 | 77* | -7
Cc1cc(SC#N)cc(C)c1NC(=O)CCl | 126 | 3 | 3 | -1 | 136* | -2
CCN(CC)c1ccc(/C=C(/C#N)c2nc3ccccc3[nH]2)c(OC(C)C)c1 | -46 | 39 | 16* | -1 | -49 | -15
Cc1ccc(CN2C(=O)CSCC2(C)C(=O)Nc2c(C)cccc2C)cc1 (stereo not given) | x | 0 | x | x | x | x
COc1ccc(/C=C\C(=O)NCC(=O)N/N=C/c2cccc(OC)c2O)cc1 | 1 | -1 | -1 | -1 | 22 | 47*
COc1ccc(OCC(=O)Nc2ccc3c(c2)nc(CCN2CCCCC2)n3C)cc1 | 40 | 1 | -1 | -1 | 63* | 4
Cc1cccc(Nc2nc(N)c([N+](=O)[O-])c(N3CCN(C)CC3)n2)c1 | 0 | 1 | 2 | 15 | 3 | -3
O=C(Nc1ccc2c(c1)OCCO2)c1coc2ccccc2c1=O | -52* | 2 | 5 | 27 | -61 | 14
COc1ccc(/C=N/NC(=O)COc2cccc3cccnc23)cc1OC | -12 | 0 | -1 | 6 | -4 | 31*
CC(=O)Nc1ccc(CN(C)c2c(C)nc3ccc(C(=O)N4CCN(C(=O)c5ccco5)CC4)cn23)cc1 | x | -2 | x | x | x | x
CC(NC(=O)Nc1ccc([N+](=O)[O-])cc1)C(c1ccccc1)N1CCOCC1 (stereo not given) | 5 | -1 | 0 | -6 | 34 | -5
O=C(Nc1cccc(Cl)c1)c1ccc(=O)[nH]n1 | 3 | 0 | -5 | -7 | -4 | -7
Cc1cc(C)nc(NN=C(c2ccccc2)c2ccccc2)n1 | -8 | -1 | -2 | 2 | -1 | -6
Nc1ccc(C2=Nc3cccc4cccc(c34)N2)cc1 | 31 | 1 | 2 | -10 | 73* | 41*
Cc1ccc(C(=O)NCc2ccc3c(c2)OCO3)o1 | 2 | 0 | -3 | -2 | 10 | -7
SMILES | HSF1 inh | MPTP block | HSP90 refold inh | Platelet DG rel | HSF-1 act | dFosB act
Cc1ccc(N=Nc2ccc(O)c3ncccc23)cc1C | -51* | 4 | 1 | 4 | -55 | -16
O=C(/C=C/c1ccccc1Cl)Nc1ccncc1 | 38 | 0 | -7 | u | 53* | -35
CCN1CCCC1CNCc1cc(OC)c(OC)c(OC)c1 (stereo not given) | -9 | 3 | 1 | 2 | -1 | -7
CCCCNC(=O)C1(C)CCN1C(=O)c1ccc(F)cc1Cl (stereo not given) | x | -1 | x | x | x | x
CCOc1ccc2c(c1)ncn2Cc1ccccc1 | 13 | 3 | -1 | 5 | 32 | -7
N#C/C(=C(/O)CSc1ncn[nH]1)c1nc2ccccc2[nH]1 | -14 | 0 | 1 | -4 | -26 | -10
O=C(CSCc1ccc(Cl)cc1)N/N=C/c1ccccc1 | 19 | -1 | 1 | -5 | 35 | 2
O=C(Cc1ccccc1)NC(NC(=O)Cc1ccccc1)c1cccc([N+](=O)[O-])c1 | -5 | 1 | 2 | -1 | -7 | 8
CC(=O)NC(=S)c1c(N)n(Cc2ccccc2)c(=O)n(C)c1=O | 8 | x | 6 | 1 | -7 | x
Nc1ccc2ccc(O)cc2c1 | x | 0 | x | x | x | 5
CCNC(=O)N(C)c1c(CC)nc2ccc(C(=O)N3CCN(C(=O)c4ccco4)CC3)cn12 | x | -2 | x | x | x | x
CC1(C)NC(=O)N(CCCOc2ccccc2Br)C1=O | 6 | -2 | -3 | -7 | 52* | -7
CN(C)CCNC(=O)/C(=C/c1ccc(-c2ccc(Cl)cc2)o1)NC(=O)c1ccccc1 | 3 | 0 | 2 | -4 | -16 | 20*
COc1ccc(-c2nc3scc(-c4ccccc4)n3n2)cc1 | 62 | 0 | -2 | -1 | 121* | -9
O=C(Nc1ccccc1O)c1csc2c1CCCC2 | 39 | 8 | -2 | -1 | 93* | 5
CCCCn1c(SCC(=O)N(C)C)nnc1-c1ccncc1 | 4 | -2 | 4 | -4 | 36 | -2
CCOC(=O)Cn1cnc(-c2ccc([N+](=O)[O-])cc2)c1 | 19 | -1 | -3 | -10 | 23 | -5
CCn1nc(C(=O)NNC(=O)COc2ccccc2C)c2ccccc2c1=O | 22 | 0 | 1 | -9 | 57* | -9
OCCC1CN(Cc2cccc(-n3cccn3)c2)CCN1Cc1ccccc1 (stereo not given) | -65* | 1 | 4 | 2 | -67 | -4
CC(=O)Nc1ccc(/C=N/Nc2nc3ccccc3[nH]2)cc1 | 88 | 0 | 0 | 9 | 128* | 11
Cc1cc(NC(=O)CSc2cn(CCNC(=O)c3ccccc3)c3ccccc23)no1 | 0 | 0 | 7 | -7 | -12 | -10
